18 molecules from PubChem BioAssay (NCATS) can be followed below.

Where “and” joins values, the source holds several entries; their conditions need not be identical. Equal values may be shown once. Results filed as inconclusive are left out. Calls of active or inactive are those of the source. Unless noted, the call rests on the fitted dose curve; in most records, active means well fitted curve in the direction sought with a large enough effect; inconclusive means small, poorly fitted or top-dose-only effect, or another doubt; inactive means no such curve, though single readings can be large; an effect the other way counts as inactive or inconclusive. Where a SMILES comes first, the peptide text is derived from it.

A short description of test [1]: qHTS to identify inhibitors of the type 1 interferon - major histocompatibility complex class I in skeletal muscle: primary screen against the NCATS Mechanism Interrogation Plate v5.0 (MIPE) Libary (AID 1347411).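 Further: plate controls were vehicle for no effect and reference inhibitor for full effect; nearly all actives have a fitted effect of over 65% in size.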 A digest of the protocol: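 Luminescence from HiBiT-tagged endogenous HLA-B*08:01 served as the MHC class I read-out. CRISPR-engineered C25cl48 human myoblasts received 4.0 ng/ml IFN-beta plus compound for 24 hrs, with an 11-point, 1:3 series topping at 46 uM final.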

Test [2] is described as follows: Primary qHTS for inhibitors of nuclear receptor binding SET domain protein 2 (NSD2) in an isogenic RCH-ACV NSD2 p.E1099K mutant (9B) (AID 1645876). Further: nearly all actives have a fitted effect of over 70% in size. Further: potency means the concentration at half of the fitted maximal effect. A general note: qHTS replaces the single test concentration by a dilution series.
A short description of test [3]: Primary qHTS for inhibitors of nuclear receptor binding SET domain protein 2 (NSD2) in an RCH-ACV wild type WT cells (2C) (AID 1645877). Further: nearly all actives have a fitted effect of over 70% in size. Further: potency means the concentration at half of the fitted maximal effect.
The target in test [4] is Glutathione peroxidase 1 (Homo sapiens) (UniProt P07203). Kind of test: Primary qHTS Assay for Inhibitors of Recombinant Selenoprotein Glutathione Peroxidase 1 (GPX1) (AID 1845191). Further: nearly all actives have a fitted effect of over 65% in size. A digest of the protocol:
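Recombinant GPX1 (10 nM final) was preincubated with compound for 30 min at room temperature, then reacted with 1 mM GSH, 0.5 mM CHP, 0.5 mM NADPH and 100 nM glutathione reductase; NADPH fluorescence (340/450 nm) was read at 0 and 15 min.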

The target of test [5] is Phospholipid hydroperoxide glutathione peroxidase GPX4 (Homo sapiens) (UniProt P36969). Kind of test: Primary qHTS Assay for Inhibitors of Recombinant Selenoprotein Glutathione Peroxidase 4 (GPX4) (AID 1845192). Further: nearly all actives have a fitted effect of over 65% in size. On activity change, negative = inhibition: series mostly up to about 50 µM; on the % scale 0 is the no-effect control and ±100 the full control effect. The settings on record: outcome: dose series up to 50 µM unless noted. A digest of the protocol: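 GR-coupled readout: 100 nM GR, 1 mM GSH, 0.5 mM NADPH; NADPH fluorescence (ex 340/em 450 nm) read at t=0 and after 15 min RT. GPX4 200 nM, preincubated 30 min with compound; substrate 0.5 mM CHP.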

Test [6] can be described thus: qHTS drug screen for cell cycle checkpoint inhibitors in PARPi-resistant BRCA-mutant ovarian cancer cell lines. (AID 1963452; calls by dose curve; further: potency means the concentration at half of the fitted maximal effect). Particulars: PEO1/OlaR viability, CellTiter-Glo luminescence, 96 h; for Z-AUC: stronger effect = lower value. A digest of the protocol:
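PEO1, PEO4 and PEO1/OlaR ovarian cancer cells, 600 per well, exposed 96 h at 37C to a dilution series. Viability read by CellTiter-Glo luminescence, normalized to DMSO and empty wells; activity summarized as Z-AUC.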

The mark [7] stands for this setting: measured here: PEO1 parental Z-AUC.

Sequence of Phospholipid hydroperoxide glutathione peroxidase GPX4 (Homo sapiens) (P36969 whole entry, looked up): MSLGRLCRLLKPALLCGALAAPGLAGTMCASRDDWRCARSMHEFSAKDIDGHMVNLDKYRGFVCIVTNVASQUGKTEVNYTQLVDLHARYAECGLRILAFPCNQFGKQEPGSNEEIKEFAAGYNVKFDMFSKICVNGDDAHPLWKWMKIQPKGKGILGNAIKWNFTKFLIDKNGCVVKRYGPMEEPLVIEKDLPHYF
Sequence of Glutathione peroxidase 1 (Homo sapiens) (P07203 whole entry, looked up): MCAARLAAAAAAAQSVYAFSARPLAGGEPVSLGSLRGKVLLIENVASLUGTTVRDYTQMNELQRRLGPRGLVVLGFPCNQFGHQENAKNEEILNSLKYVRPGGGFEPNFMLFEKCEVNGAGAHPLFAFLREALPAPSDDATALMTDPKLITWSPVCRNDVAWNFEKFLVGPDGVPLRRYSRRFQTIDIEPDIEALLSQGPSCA

For the molecule `CNC(=O)[C@@H](NC(=O)[C@H](CC(C)C)[C@H](O)C(=O)NO)C(C)(C)C`, the Potency entry in test [1], in test [4] and in test [5] was “inactive” each time. Moreover, the Potency is 18.6 µM (active) in test [2] and 13.2 µM (active) in test [3]. Also, the Z-AUC was 1.14 (inactive) in test [6], 0.454 in test [6] (setting [7]) and 0.976 in test [6] (measured here: PEO4 Z-AUC).
In the case of `O=c1[nH]nc2c3c(cccc13)NC(CN1Cc3ccccc3C1)=N2`, the Potency result in test [1], in test [4] and in test [5] was “inactive” throughout. In addition, the Potency in test [2] is 20.9 µM (active); in test [3], 18.6 µM (active). Further, the Z-AUC is -0.263 (inactive) in test [6], -0.113 in test [6] (setting [7]) and -0.251 in test [6] (measured here: PEO4 Z-AUC).
With `N[C@@H](CCC(=O)O)C(=O)N[C@@H](Cc1c[nH]c2ccccc12)C(=O)O` (H-Glu-Trp-OH), the Potency entry in test [1], in test [2], in test [3], in test [4] and in test [5] was “inactive” each time. Also, the figures for the Z-AUC in test [6], in test [6] (setting [7]) and in test [6] (measured here: PEO4 Z-AUC) were 1.08 (inactive), 0.582 and 0.474, respectively.
In the case of `CC#Cc1cncc(-c2ccc3c(c2)[C@@]2(N=C(C)C(N)=N2)C2(CCC(OC)CC2)C3)c1` (some centres undefined), the Potency entry in test [1], in test [2], in test [3], in test [4] and in test [5] was “inactive” throughout. The Z-AUC in test [6] was 1.27 (inactive); in test [6] (setting [7]), 0.521; in test [6] (measured here: PEO4 Z-AUC), 0.345.
As to `Cc1onc(-c2ccc(F)cc2)c1COc1ccc(C(=O)N2CCS(=O)(=O)CC2)cn1`, the Potency result in test [1], in test [2], in test [3], in test [4] and in test [5] was “inactive” throughout. The figures for the Z-AUC in test [6], in test [6] (setting [7]) and in test [6] (measured here: PEO4 Z-AUC) were 0.971 (inactive), 1.31 and 0.844, respectively.
For `COc1ccc(-c2oc3c(CC=C(C)C)c(OC4O[C@H](CO)[C@@H](O)[C@H](O)[C@H]4O)cc(O)c3c(=O)c2OC2O[C@@H](C)[C@H](O)[C@@H](O)[C@H]2O)cc1` (some centres undefined), the Potency entry in test [1], in test [2], in test [3], in test [4] and in test [5] was “inactive” throughout. Further, the Z-AUC in test [6] was 0.153 (inactive); in test [6] (setting [7]), 0.0996; in test [6] (measured here: PEO4 Z-AUC), 0.222.
Take `CC(C)(O)[C@H]1CC[C@@](C)([C@H]2[C@@H](O)C[C@@]3(C)[C@@H]4C[C@H](O[C@@H]5O[C@H](CO)[C@@H](O)[C@H](O)[C@H]5O)[C@H]5C(C)(C)[C@@H](O[C@@H]6OC[C@@H](O)[C@H](O)[C@H]6O)CC[C@@]56C[C@@]46CC[C@]23C)O1`: the Potency entry in test [1], in test [2], in test [3], in test [4] and in test [5] was “inactive” throughout. The Z-AUC in test [6] is -0.0384 (inactive); in test [6] (setting [7]), 1.82; in test [6] (measured here: PEO4 Z-AUC) it was 1.68.
For `Cc1c(Cl)cccc1S(=O)(=O)Nc1nc(CCN2CCOCC2=O)cs1`, the Potency entry in test [1], in test [2], in test [3], in test [4] and in test [5] was “inactive” throughout. The Z-AUC is 0.943 (inactive) in test [6], 0.512 in test [6] (setting [7]) and 0.46 in test [6] (measured here: PEO4 Z-AUC).
With `O=C(Nc1ccc(OC(F)(F)Cl)cc1)c1cnc(N2CC[C@@H](O)C2)c(-c2ccn[nH]2)c1`, the Potency entry in test [1], in test [4] and in test [5] was “inactive” each time. Besides, the values for the Potency in test [2] and in test [3] were 16.6 µM (active) and 14.8 µM (active), respectively. Further, the Z-AUC is -1.46 (inactive) in test [6], -0.874 in test [6] (setting [7]) and -0.386 in test [6] (measured here: PEO4 Z-AUC).
In the case of `CN1C(N)=N[C@](C)(c2cc(NC(=O)c3ccc(F)cn3)ccc2F)CS1(=O)=O`, the Potency result in test [1], in test [2], in test [3], in test [4] and in test [5] was “inactive” throughout. The Z-AUC in test [6] was 1.51 (inactive); in test [6] (setting [7]), 0.477; in test [6] (measured here: PEO4 Z-AUC), 0.848.
Regarding `CNC(=O)Cn1cc(-c2ccc3c(c2)C(F)CC32NC(=O)N(CC(=O)N(Cc3ccc(F)cc3)[C@@H](C)C(F)(F)F)C2=O)cn1` (some centres undefined), the Potency result in test [1], in test [4] and in test [5] was “inactive” in each case. Further, the Potency was 0.0525 µM (active) in test [2] and 0.0661 µM (active) in test [3]. Further, the Z-AUC in test [6] was 0.811 (inactive) and 1.3 (inactive); in test [6] (setting [7]), 0.434 and 1.73; in test [6] (measured here: PEO4 Z-AUC), 0.0101 and 0.997.
As to `O=C(NCc1ccccc1)[C@H](Cc1ccccc1)NC(=O)[C@H]1O[C@@H]1C(=O)NCCc1ccc(O)cc1`, the Potency result in test [1], in test [4] and in test [5] was “inactive” throughout. The Potency is 23.5 µM (active) in test [2] and 18.6 µM (active) in test [3]. Further, the Z-AUC in test [6] was 1.49 (inactive); in test [6] (setting [7]) it was 0.636; in test [6] (measured here: PEO4 Z-AUC) it was 0.423.
Consider `CC(C)[C@H]1C(=O)N[C@@H](CCCN=C(N)N)C(=O)NCC(=O)N[C@@H](CC(=O)O)C(=O)N[C@H](Cc2ccccc2)C(=O)N1C`, for which the Potency entry in test [1], in test [2], in test [3], in test [4] and in test [5] was “inactive” throughout. Moreover, the figures for the Z-AUC in test [6], in test [6] (setting [7]) and in test [6] (measured here: PEO4 Z-AUC) were -1.37 (inactive), -1.22 and -0.795, respectively.
For `CCOC(=O)N[C@@H]1CC[C@@H]2[C@@H](C1)C[C@H]1C(=O)O[C@H](C)[C@H]1[C@H]2/C=C/c1ccc(-c2cccc(F)c2)cn1`, the Potency entry in test [1], in test [4] and in test [5] was “inactive” in each case. Also, the values for the Potency in test [2] and in test [3] were 18.6 µM (active) and 13.2 µM (active), respectively. In addition, the Z-AUC was 0.314 (inactive) in test [6], 1.37 in test [6] (setting [7]) and 1.33 in test [6] (measured here: PEO4 Z-AUC).
Regarding `CC(C)(O)CS(=O)(=O)Nc1ccc2c(c1)CCN(C(=O)COc1cccnc1)C2`, the Potency result in test [1], in test [4] and in test [5] was “inactive” throughout. Moreover, the Potency in test [2] was 0.0372 µM (active); in test [3] it was 0.0332 µM (active). Besides, the Z-AUC in test [6] is -2.38 (inactive); in test [6] (setting [7]), -2.73; in test [6] (measured here: PEO4 Z-AUC), -2.65.
`Cc1ccc(-c2ccc(C)cn2)nc1`: the Potency entry in test [1], in test [2], in test [3], in test [4] and in test [5] was “inactive” in each case. The results for the Z-AUC in test [6], in test [6] (setting [7]) and in test [6] (measured here: PEO4 Z-AUC) were 1.52 (inactive), 0.85 and 1.74, respectively.
In the case of `CCC(=O)N1CCOc2c(cc(-c3cc(OC)cc(OC)c3)cc2C(=O)N[C@H]2CCCN(C)C2)C1`, the Potency entry in test [1], in test [4] and in test [5] was “inactive” throughout. Moreover, the Potency in test [2] and in test [3] was 4.17 µM (active) each time. The Z-AUC is 1.12 (inactive) in test [6], 0.448 in test [6] (setting [7]) and 0.4 in test [6] (measured here: PEO4 Z-AUC).
Take `C=C1C[C@@H]2CC[C@@]34C[C@H]5O[C@H]6[C@@H](O3)[C@H]3O[C@H](CC[C@@H]3O[C@H]6[C@H]5O4)CC(=O)C[C@@H]3[C@@H](OC)[C@@H](C[C@H](O)CN)O[C@H]3C[C@H]3O[C@@H](CC[C@@H]1O2)C[C@@H](C)C3=C`: the activity change, negative = inhibition in test [1] is -7.19% [at 8.44 µM] (inactive). Further, the results for the Potency in test [2], in test [3] and in test [6] were 0.0014 µM (active), 0.0011 µM (active) and 0.0089 µM (active), respectively. For the same molecule, the Potency entry in test [4] and in test [5] was “inactive” each time. Also, the Z-AUC in test [6] (setting [7]) was -3.01; in test [6] (measured here: PEO4 Z-AUC), -2.65.
